Reference: PubChem BioAssay AID602261 (Sanford-Burnham Center for Chemical Genomics, 2012)
Among all 360,000 compounds or so, about 2,400 (0.67%) were called active.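 The calls were made as follows: active = compounds whose normalised, plate-corrected inhibition of enzyme fluorescence in the single-dose primary screen is 50% or more; inactive = the rest.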 Shown is part of a subset that was picked to be rich in actives.

Molecular target: Fatty acid synthase (Homo sapiens) (UniProt P49327)
Assay: FAS thioesterase domain inhibitors, primary screen, biochemical, fluorescence intensity, uHTS (AID 602261);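 also: 0% = DMSO with enzyme and 100% = substrate without enzyme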
Conditions: recombinant FAS-TE, OMFH fluorogenic substrate, fluorescence endpoint; at 15 µM; stronger effect = higher value

Fatty acid synthase (Homo sapiens), sequence (P49327 whole entry, looked up, the tested form may be a part): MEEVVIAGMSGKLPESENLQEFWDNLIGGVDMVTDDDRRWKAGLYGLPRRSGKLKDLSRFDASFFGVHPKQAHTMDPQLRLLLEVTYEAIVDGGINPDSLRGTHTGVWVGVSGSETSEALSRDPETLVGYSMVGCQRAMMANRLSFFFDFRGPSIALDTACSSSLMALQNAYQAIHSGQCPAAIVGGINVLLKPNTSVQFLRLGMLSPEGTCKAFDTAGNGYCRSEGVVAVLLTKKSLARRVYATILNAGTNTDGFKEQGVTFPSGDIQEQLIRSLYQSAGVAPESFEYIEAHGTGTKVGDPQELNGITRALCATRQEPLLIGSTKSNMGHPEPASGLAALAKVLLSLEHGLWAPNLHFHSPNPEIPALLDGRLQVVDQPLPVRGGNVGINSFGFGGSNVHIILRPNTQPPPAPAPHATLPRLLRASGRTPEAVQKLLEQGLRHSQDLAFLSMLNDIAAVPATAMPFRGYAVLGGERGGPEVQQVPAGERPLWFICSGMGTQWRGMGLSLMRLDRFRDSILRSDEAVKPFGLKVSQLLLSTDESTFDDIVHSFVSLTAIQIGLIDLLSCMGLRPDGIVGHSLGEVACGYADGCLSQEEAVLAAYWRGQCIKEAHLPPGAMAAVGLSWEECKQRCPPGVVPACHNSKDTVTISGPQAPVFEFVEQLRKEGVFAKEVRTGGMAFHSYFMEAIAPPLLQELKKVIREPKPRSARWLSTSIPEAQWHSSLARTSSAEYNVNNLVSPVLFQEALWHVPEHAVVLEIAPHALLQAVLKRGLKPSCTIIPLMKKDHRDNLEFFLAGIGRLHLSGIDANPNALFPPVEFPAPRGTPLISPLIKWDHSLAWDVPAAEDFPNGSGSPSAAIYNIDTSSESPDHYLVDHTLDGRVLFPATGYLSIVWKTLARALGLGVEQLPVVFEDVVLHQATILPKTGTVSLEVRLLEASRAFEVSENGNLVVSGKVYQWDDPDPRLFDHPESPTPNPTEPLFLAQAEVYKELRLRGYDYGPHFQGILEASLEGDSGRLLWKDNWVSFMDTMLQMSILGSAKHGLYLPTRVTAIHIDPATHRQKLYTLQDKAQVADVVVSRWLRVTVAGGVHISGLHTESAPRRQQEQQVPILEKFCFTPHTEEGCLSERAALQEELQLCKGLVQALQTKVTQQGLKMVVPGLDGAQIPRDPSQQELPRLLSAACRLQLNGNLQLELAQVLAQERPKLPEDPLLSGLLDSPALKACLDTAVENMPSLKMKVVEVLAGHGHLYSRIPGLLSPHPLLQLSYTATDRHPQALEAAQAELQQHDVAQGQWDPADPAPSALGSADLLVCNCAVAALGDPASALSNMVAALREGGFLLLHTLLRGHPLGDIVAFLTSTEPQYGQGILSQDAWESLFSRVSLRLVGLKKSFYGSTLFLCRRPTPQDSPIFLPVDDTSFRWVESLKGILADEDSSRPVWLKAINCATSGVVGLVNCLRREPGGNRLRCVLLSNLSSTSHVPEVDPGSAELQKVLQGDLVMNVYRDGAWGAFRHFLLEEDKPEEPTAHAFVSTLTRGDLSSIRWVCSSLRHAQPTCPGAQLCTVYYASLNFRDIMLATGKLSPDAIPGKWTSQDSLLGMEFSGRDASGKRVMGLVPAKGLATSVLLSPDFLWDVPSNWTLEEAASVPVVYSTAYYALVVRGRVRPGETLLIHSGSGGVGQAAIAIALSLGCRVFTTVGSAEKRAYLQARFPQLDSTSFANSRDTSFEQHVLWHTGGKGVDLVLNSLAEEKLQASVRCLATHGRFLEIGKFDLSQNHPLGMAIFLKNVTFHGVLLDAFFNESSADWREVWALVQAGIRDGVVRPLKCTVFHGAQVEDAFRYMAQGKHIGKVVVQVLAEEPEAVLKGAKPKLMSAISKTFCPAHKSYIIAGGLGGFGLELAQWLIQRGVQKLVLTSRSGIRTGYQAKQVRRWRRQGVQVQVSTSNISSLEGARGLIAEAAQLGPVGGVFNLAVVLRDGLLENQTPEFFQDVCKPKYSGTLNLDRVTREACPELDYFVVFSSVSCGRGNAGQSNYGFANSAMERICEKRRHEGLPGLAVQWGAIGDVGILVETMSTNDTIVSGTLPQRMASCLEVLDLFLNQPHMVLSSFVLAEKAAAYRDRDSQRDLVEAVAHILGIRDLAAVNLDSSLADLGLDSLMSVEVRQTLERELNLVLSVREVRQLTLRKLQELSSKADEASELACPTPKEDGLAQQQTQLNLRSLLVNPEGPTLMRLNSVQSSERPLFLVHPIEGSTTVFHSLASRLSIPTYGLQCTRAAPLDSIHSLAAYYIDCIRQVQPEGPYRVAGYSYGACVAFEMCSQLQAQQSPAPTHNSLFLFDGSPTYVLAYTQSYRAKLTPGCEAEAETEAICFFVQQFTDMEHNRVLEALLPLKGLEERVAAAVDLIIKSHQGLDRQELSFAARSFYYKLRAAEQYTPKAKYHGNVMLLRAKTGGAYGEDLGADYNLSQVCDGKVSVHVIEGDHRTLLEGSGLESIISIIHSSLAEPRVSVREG

Structure (SMILES) | inhibition
Cc1cccc(N2CCC(NCc3c(C(=O)N4CCCCC4)nc4c(C)cccn34)CC2)c1 | -1.6% (inactive)
O=C(CP(=O)(c1ccccc1)c1ccccc1)N1CCOCC1 | -3.5% (inactive)
Cc1ccc(N2C(=O)N3[C@@H]4c5ccccc5OC[C@@H]4[C@@H](c4ccccc4)[C@@]3(C)C2=O)cc1 | 48.3% (inactive)
COc1ccccc1C1CC(=O)n2c(nc(-c3ccccc3)c2-c2ccccc2)S1 (centres undefined) | 54.5% (active)
COc1ccc(CCCNC(=O)C2Cc3c(-c4cccc(C(N)=O)c4)ccnc3O2)cc1 (centres undefined) | 1.7% (inactive)
CCCn1c(N)c(C(=O)CSc2nc3ccccc3c(=O)n2-c2ccc(OC)cc2)c(=O)[nH]c1=O | -0.6% (inactive)
O=C(CN1CCC(NC(=O)Nc2ccccc2)CC1)Nc1cccc([N+](=O)[O-])c1 | 1.8% (inactive)
CCOC(=O)Nc1ccc(S(=O)(=O)N(C)C(C)C)cc1 | -3.7% (inactive)
CCOc1c(N2CCCCC2)c(=O)c1=O | -8% (inactive)
COc1cc2c(=O)n(C)c3ccccc3c2cc1OC | -3.2% (inactive)
O=C1[C@H]2[C@@H](c3ccc(C(F)(F)F)cc3)N[C@]3(CCCN(Cc4ccc(Br)cc4)C3=O)[C@H]2C(=O)N1Cc1ccccc1 | 41.2% (inactive)
O=S1(=O)N=C(N(CCO)/N=C/c2ccccc2F)c2ccccc21 | 0.1% (inactive)
O=C(Nc1cccc(Cl)c1)c1cc([N+](=O)[O-])ccc1N1CCN(CCO)CC1 | 68.1% (active)
Cc1cc(C)c2c(=O)n3c(nc2c1)C(CC(C)C)NC(=O)c1cc2ccccc2cc1-3 (centres undefined) | 2.3% (inactive)
COc1ccccc1CNC(=O)CCCn1c(=O)c2ccccc2n(CC(=O)NC2CCCC2)c1=O | -7.6% (inactive)
COc1ccc(Br)cc1CN(C)CC(=O)Nc1cc([N+](=O)[O-])ccc1OC | 42.3% (inactive)
Cc1ccc(C)c(NC(=O)COC(=O)CSc2ccccc2)c1 | -9.4% (inactive)
CC1(C)CC(=O)c2c(n(S(=O)(=O)c3ccccc3)c3ccc(NS(=O)(=O)c4ccccc4)cc23)C1 | 79.6% (active)
CC(C)C(=O)Nc1cccc(NC(=O)c2ccc([N+](=O)[O-])cc2Cl)c1 | -13.2% (inactive)
CCOC(=O)CN1C(=O)C(=O)c2cc(C)ccc21 | -7% (inactive)
Cc1cccc(NC(=O)C(C)N2C(=O)C3C4CC(C(Br)C4Br)C3C2=O)c1 (centres undefined) | 20.5% (inactive)
CC(=O)c1c(C)[nH]c(C(=O)N2CCN(S(=O)(=O)c3ccc(F)c(F)c3)CC2)c1C | -3.9% (inactive)
COc1ccc(C(c2nnnn2Cc2cccs2)N2CCN(c3ccccc3)CC2)cc1OC (centres undefined) | 14.2% (inactive)
CC(C)(C)NC(=O)NC(=O)COC(=O)Cc1c(F)cccc1Cl | 4.6% (inactive)
Cc1ccc(C(=O)N/C(=C\c2cn(C)c3ccccc23)C(=O)N2CCN(C)CC2)cc1 | -5% (inactive)

Structure (SMILES) | inhibition
Nc1nnnn1/N=C/c1cc([N+](=O)[O-])ccc1O | -3.3% (inactive)
CCc1nnc(NS(=O)(=O)c2ccc(NC(=O)c3cccc(OC(F)(F)C(F)F)c3)cc2)s1 | 15.6% (inactive)
O=S(=O)(NCCCCCCNS(=O)(=O)c1c(F)cccc1F)c1ccc2c(c1)OCCO2 | 3.8% (inactive)
COc1ccc(Br)c(Cn2c(C)c(C(=O)NCc3cccs3)sc2=O)c1 | 19.7% (inactive)
CCOC(=O)c1nn(-c2cccc(C)c2)cc1C(=O)c1ccccc1 | 17.5% (inactive)
CCc1ccc(C(=O)CSc2nnc(C)c(=O)[nH]2)cc1 | -4.7% (inactive)
Cc1ccc2c(c1)-c1c(ssc1=S)C(C)(C)N2C(=O)CN1C(=O)c2ccccc2C1=O | 52.2% (active)
CCOC(=O)[C@H]1[C@H]2COc3ccc(OC)cc3[C@@H]2N2C(=O)c3ccc(F)cc3NC(=O)[C@@]12C | -4.6% (inactive)
Cc1ccc(S(=O)(=O)N2CC(C)N(S(C)(=O)=O)C2)cc1 (centres undefined) | -3.6% (inactive)
O=S(=O)(Nc1cccc(Oc2ccc(Cl)cc2)n1)c1ccc(F)cc1 | 8.1% (inactive)
O=C(/C=C/c1cccc([N+](=O)[O-])c1)N1CCN(Cc2ccccc2)CC1 | 69.8% (active)
COc1cc(/C=C(/NC(=O)c2ccccc2)C(=O)Nc2cccc(O)c2)c([N+](=O)[O-])cc1OC | -3.8% (inactive)
COCC1CCN(C(=O)C2CCC(=O)N(Cc3cccc(C(F)(F)F)c3)C2)CC1 (centres undefined) | -6.2% (inactive)
Cc1cccc([C@@H]2[C@@H]3C(=O)N(Cc4ccccc4)C(=O)[C@@H]3[C@]3(Cc4ccc(Cl)cc4)C(=O)N(c4cccc(Cl)c4)C(=O)N23)c1 | 91.3% (active)
O=C1[C@H]2[C@@H](c3ccc(Cl)cc3)N3C(=O)N(c4cccc(F)c4)C(=O)[C@@]3(Cc3ccccc3)[C@H]2C(=O)N1C1CCCCC1 | 92.2% (active)
COc1ccc(C2Nc3ccccc3C(=O)N2c2ccc(Cl)cc2)cc1Cn1cc([N+](=O)[O-])cn1 (centres undefined) | 69.9% (active)
CNC(=O)c1[nH]cnc1C(=O)N[C@@H](CC(C)C)C(=O)OC(C)(C)C | -5.3% (inactive)
COc1ccc(S(=O)(=O)Nc2ccc(F)cc2)c(C)c1C | 1.1% (inactive)
CC(NC(=O)C1CCC(CNc2c(N3CCOCC3)c(=O)c2=O)CC1)c1ccccc1 (centres undefined) | 3.6% (inactive)
COCc1c(N)c(C)nc(Cl)c1C#N | -5.4% (inactive)
CCCCN1C(=O)CCC(C(=O)O)C1c1ccc(OC)cc1 (centres undefined) | -7.9% (inactive)
O=C(CN1CCCCC1)N1c2ccccc2Sc2ccc(C(F)(F)F)cc21 | 11.9% (inactive)
CC(NC(=O)Nc1cccc([N+](=O)[O-])c1)c1ccc2c(c1)OCO2 (centres undefined) | 83.4% (active)
Cc1ccc(S/C(=N\S(=O)(=O)c2ccc(Cl)cc2)c2ccccc2)cc1 | 57.1% (active)
